Screens from PubChem BioAssay.
BAZ2B inh = inhibitors of human BAZ2B bromodomain. AlphaScreen BAZ2B-H3K14Ac peptide displacement. Potency, µM (highest dose often 114 µM), inactives show at the highest dose activity change, negative = inhibition, usual class: inhibitors. 4.4% of 360,000 active. AID 504333; further: on the % scale 0 is the no-effect control and ±100 the full control effect; nearly all actives have a fitted effect of over 60% in size
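BAZ2B (50 nM) with biotin-H3(5-23)K14Ac peptide (50 nM) in PBS pH 7.4, 0.01% Tween-20, preformed 30 min, then compound 30 min at room temperature; top concentration 110uM. AlphaScreen streptavidin donor/nickel chelate acceptor beads (10 ug/mL final), 20 min dark, signal read.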
L3MBTL1 inh = blocks human L3MBTL1; AlphaScreen L3MBTL1–H3K9me1 peptide binding; Potency, µM (top dose mostly 57.1 µM), without a hit: at the highest dose activity, negative = inhibition, actives largely listed as inhibitors; Q9Y468; 0.66% of 230,000 active; further: on the % scale 0 is the no-effect control and ±100 the full control effect; nearly all actives have a fitted effect of over 60% in size
Target sequence (Q9Y468 whole entry, looked up): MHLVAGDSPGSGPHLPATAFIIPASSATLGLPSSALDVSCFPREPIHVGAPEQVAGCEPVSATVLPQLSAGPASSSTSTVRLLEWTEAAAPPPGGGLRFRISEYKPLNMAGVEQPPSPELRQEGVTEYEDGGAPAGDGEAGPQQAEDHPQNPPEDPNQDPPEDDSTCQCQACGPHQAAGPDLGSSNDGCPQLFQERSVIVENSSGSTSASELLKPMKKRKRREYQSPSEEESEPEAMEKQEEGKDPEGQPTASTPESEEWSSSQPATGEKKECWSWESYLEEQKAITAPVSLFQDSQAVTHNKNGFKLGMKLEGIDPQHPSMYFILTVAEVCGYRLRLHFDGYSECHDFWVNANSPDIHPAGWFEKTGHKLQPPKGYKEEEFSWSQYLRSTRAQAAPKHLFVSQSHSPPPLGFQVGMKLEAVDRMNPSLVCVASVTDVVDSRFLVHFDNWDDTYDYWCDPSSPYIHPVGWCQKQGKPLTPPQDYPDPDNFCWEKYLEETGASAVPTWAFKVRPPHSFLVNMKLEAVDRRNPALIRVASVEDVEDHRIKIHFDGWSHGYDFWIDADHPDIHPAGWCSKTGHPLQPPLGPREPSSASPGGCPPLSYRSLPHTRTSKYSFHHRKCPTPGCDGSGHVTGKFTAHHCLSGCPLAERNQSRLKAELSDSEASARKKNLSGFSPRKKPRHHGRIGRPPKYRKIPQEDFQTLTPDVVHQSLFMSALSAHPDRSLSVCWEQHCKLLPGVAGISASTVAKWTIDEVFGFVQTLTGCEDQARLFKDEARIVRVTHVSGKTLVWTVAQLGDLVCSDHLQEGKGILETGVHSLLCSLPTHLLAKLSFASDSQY
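AlphaScreen assay: L3MBTL1 (50 nM final) was preincubated 30 min at room temperature with biotinylated H3(1-15)K9me1 peptide (75 nM final), then 30 min with library compounds; streptavidin donor and nickel chelate acceptor beads (10 ug/mL final) added, 30 min dark.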
Sfp inh = blocks B. subtilis Sfp PPTase activity; Q9F4F7; Biochemical Sfp PPTase activity, qHTS; Potency, µM, without a hit: largest response in the series, negative = inhibition, actives largely listed as inhibitors; 3.5% of 310,000 active;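 further: the enzyme is Sfp with the accession as filed and its product quenches rhodamine fluorescence; 0% = enzyme reaction without inhibitor and -100% = no enzyme wells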
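Step 1, compound plus 15 nM Sfp-PPTase, 15 min, room temperature. Step 2, add rhodamine-CoA (5 uM) and BHQ-2-YbbR (12.5 uM). Step 3, read 525/598 nm fluorescence at 0 and 30 min.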
JMJD2A Tudor inh = JMJD2A Tudor domain (human) inhibition; O75164; AlphaScreen JMJD2A-Tudor / H3K4me3 peptide binding; Potency, µM (series often up to 114 µM), inactives show top-dose activity change, negative = inhibition, most hits filed as inhibitors; 4.4% of 390,000 active; AID 504339; further: on the % scale 0 is the no-effect control and ±100 the full control effect; nearly all actives have a fitted effect of over 50% in size
G9a block = inhibitors of human histone lysine methyltransferase G9a; G9a H3K9 monomethylation, AlphaScreen, 2 h; Potency, µM (highest dose often 102 µM), for the others: at the highest dose activity, negative = inhibition, most hits filed as inhibitors; Q96KQ7; AID 504332; 8.8% of 350,000 active; further: on the % scale 0 is the no-effect control and ±100 the full control effect; nearly all actives have a fitted effect of over 75% in size
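Step 1: enzyme (final 20 nM) with compound, 15 min RT. Step 2: substrate peptide 500 nM and SAM 20 uM, 2 h RT. Step 3: anti-H3K9me1 antibody and AlphaScreen beads, 10 min, then plate read.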
HP1b binding inh = blocks HP1-beta chromodomain binding to methylated histone tails | 0.56% of 390,000 active | AID 540317 | AlphaScreen HP1-beta / biotin-H3K9me3 peptide binding | Potency, µM (series often up to 114 µM), without a hit: at the highest dose activity change, negative = inhibition, most hits filed as inhibitors; further: nearly all actives have a fitted effect of over 70% in size
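Compound inhibition of the preformed complex between 50 nM HP1-beta and 50 nM biotinylated H3K9me3 peptide was read by AlphaScreen. Buffer was PBS pH 7.4 with 0.01% Tween-20. Incubations ran 30 min at room temperature, with 10 ug/mL donor/acceptor beads.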
The depositor's hits bear a star; ? = inconclusive; . = no result shown; ! = a repeat was not active; [ ] = dose if it differs, or a comment. Most compounds without a hit are left out; they make up all but 12% or so of the library. The call rests on the fitted dose curve; in most records, active means well fitted curve in the direction sought with a large enough effect; inconclusive means small, poorly fitted or top-dose-only effect, or another doubt; inactive means no such curve, though single readings can be large; an effect the other way counts as inactive or inconclusive. Potency means the concentration at half of the fitted maximal effect.

SMILES	BAZ2B inh	L3MBTL1 inh	Sfp inh	JMJD2A Tudor inh	G9a block	HP1b binding inh
CCn1c(CSc2nccn2C)nc2cc(C(=O)O)ccc21	50µM*	-5%	56µM*	32µM*	-38%[12.7 µM]	20%
CCC(C(=O)NCc1cc(OC)ccc1OC)n1nc(C)c2sc3ccccc3c2c1=O (stereo not given)	-4%	.	.	-7%	4%[59 µM]	41%
Cn1c(=O)n(C)c2cc(N3CCOCC3)c(NS(=O)(=O)c3cccc(C#N)c3)cc21	22µM*	.	.	50µM*	6.3µM*	?
CC(c1ccccc1)N1C(=O)c2ccc(C(=O)NCc3cccnc3)cc2C1=O (stereo not given)	-29%	.	2%	-24%	.	15%
O=c1c2c(-c3cccs3)csc2[nH]c(=S)n1-c1ccccc1	-32%	-4%	5%	-4%[57.1 µM]	40µM*	-2%
CCOc1ccc(S(=O)(=O)/N=C(\N)c2ccccc2)cc1	-14%	7%	18%	-10%	35µM*	0%
O=C(NCc1ccco1)c1cc(-c2ccccn2)nc2ccccc12	-3%	-2%	-9%	-23%	79µM*	14%
COc1cc(C2c3c(oc4ccccc4c3=O)C(=O)N2Cc2ccc(C)cc2)ccc1O (stereo not given)	4%	.	.	4%	4%[59 µM]	?
O=C1c2ccccc2C(=O)N1c1cccc(O)c1	.	.	.	-13%	.	24%
CCOC(=O)c1c(NC(=O)c2cc(-c3ccc(OC)c(OC)c3)on2)sc2c1CCCC2	11%	.	.	0%	4µM*	51%
CCOC(=O)/C(=C/C=C1\Sc2ccccc2N1CC)C(C)=O	-32%	-1%	-4%	-33%	?	7%
S=C(NCC1CCCO1)N1CCN(c2nc(-c3ccccc3)cs2)CC1 (stereo not given)	?	-20%	6%	?	50µM*	-1%
COc1ccc(S(=O)(=O)N2CCCCC2)cc1NC(=O)c1ccc(CS(C)(=O)=O)cc1	-3%	7%	.	-12%	-14%[12.7 µM]	13%
CC(C)(C)c1ccc(C(=O)Nc2ccc(-c3nc4ccccc4o3)c(O)c2)cc1	2%	.	.	-10%	28%[59 µM]	34%
CCn1c(=S)[nH]c2scc(-c3cccs3)c2c1=O	-21%	3%	-5%	-33%	35µM*	27%
Cc1nn(-c2ccc(Cl)cc2)c2[nH]c(CCl)cc(=O)c12	-31%	.	13%	79µM*	?	9%
Cc1sc2ncnc(N3CCCCC3)c2c1C	7%	.	12%	11%	35%[12.7 µM]	35%
O=C(OC1CCOC1=O)c1ccc2ncsc2c1 (stereo not given)	3%	-13%	5%	-3%	28µM*	35%
CC(=O)c1ccc(-c2csc3ncnc(Sc4nnnn4C)c23)cc1	.	.	.	-20%	.	.
Nc1cc2c(cc1Cl)-c1ccc(Cl)cc1C2=O	.	.	.	-15%	.	2%
CC1(C)SC(=Nc2ccccc2)N(S(=O)(=O)c2ccccc2)C1=O	-2%	9%	34%	-12%	-12%	22%
O=C(CN(Cc1ccccc1Cl)C(=O)c1csnn1)NC1CCCC1	-4%	.	4%	-19%	-11%	?
COc1ccccc1CNC(=O)CS(=O)(=O)Cc1nc(-c2ccccc2C)oc1C	-6%	.	.	-21%	-5%[59 µM]	24%
Cc1cccc(-c2nc(SCC(=O)Nc3cccc(C(F)(F)F)c3)n3[nH]c(=O)cc3n2)c1	50µM*	.	.	50µM*	11%[59 µM]	?
Cc1cc(C)n2ncc(/C(N)=N/OC(=O)Nc3ccccc3)c2n1	20%	-18%	13%	-2%	21%	-1%
SMILES	BAZ2B inh	L3MBTL1 inh	Sfp inh	JMJD2A Tudor inh	G9a block	HP1b binding inh
NC(=S)NCc1cccnc1	1%	-1%	-1%	-7%	3%	26%
Cn1ccnc1SCC(=O)Nc1sccc1C#N	-36%	?	79µM*	-26%	-1%	12%
CCN(CC)S(=O)(=O)c1cccc(C(=O)N/N=C/c2cccc(O)c2O)c1	8%	-1%	?	-27%	0%[59 µM]	14%
O=S(=O)(c1cccc(-c2csc(-c3cccnc3)n2)c1)N1CCOCC1	-22%	.	-3%	-18%	71µM*	7%
COC(=O)N/N=C/c1cc([N+](=O)[O-])cc(Br)c1O	-30%	17%	20%	-23%	4%[59 µM]	26%
Cc1nn(S(=O)(=O)c2ccc(F)cc2)c(C)c1S(=O)(=O)N1CCCCC1	-2%	.	10%	-27%	22%[0.501 µM]	51%
CC(C)[C@H](NC(=O)[C@@H]1Cc2ccccc2CN1)C(=O)Nc1ccc2c(c1)OCCO2	-23%	.	-4%	-14%	?	20%
CCCCCCCCCCCCCCCCC(C(=O)O)C(O)(CC(=O)O)C(=O)O (stereo not given)	.	.	-17%	.	-40%[12.7 µM]	.
CCN(CC(=O)Nc1ccc(OC)cc1)C(=O)c1cc(-c2cccs2)nn1-c1ccccc1	-31%	-10%	.	-14%	?	16%
COc1cccc(C(=O)NCCS(=O)(=O)NCc2ccco2)c1	-23%	9%	.	-5%	20µM*	20%
CN(C(=O)Cn1cnc2ccccc2c1=O)C1CCS(=O)(=O)C1 (stereo not given)	29%	-1%	.	-1%	8%	31%
CCN(c1ccccc1)S(=O)(=O)c1ccc(OC)c(NC(=O)COc2ccc(C(C)=O)cc2)c1	6%	10%	.	-10%	56µM*	16%
CSc1ccc2c(c1)C(N1CCN(C)CC1)Cc1ccccc1S2 (stereo not given)	?	-27%	-20%	63µM*	18µM*!	-33%
COc1ccccc1NC(=O)c1cn(-c2ccccc2)nc1-c1ccccc1	-2%	.	.	-3%	3%[59 µM]	42%
Cc1ccc(N/N=C(\C#N)C(=O)c2ccsc2)cc1	?	-4%	-3%	35µM*	?	-17%
COC(=O)[C@@H]1CC2=CC(=O)CC[C@]2(C)[C@@]23O[C@@H]2C[C@@]2(C)[C@H](CC[C@@]24CCC(=O)O4)[C@@H]13	.	.	8%	.	30%[59 µM]	.
O=C(CN1CCCC1)Nc1ccc2c(c1)CCC2	50µM*	-3%	-5%	3.2µM*	25µM*	-4%
COc1ccc(NC(=O)CN2C(=O)/C(=C3\SC(=S)N(CCC(=O)O)C3=O)c3ccccc32)cc1	-33%	.	12%	?	5%	0%
CCCCCCC1=Cc2cc(OC)c(OC)cc2C(CC(=O)/C=C/OC)O1 (stereo not given)	.	.	-3%	.	.	.
